# Compound activity (PubChem BioAssay)
# The list is not random: actives were taken first. Their share in the collection is about 6.7%.
# C diff HTS: C. difficile growth inhibition. Clostridium difficile clinical isolate growth, OD600, 24 h; active compounds read low. growth activity, negative = inhibition, % at 16 µg/mL (by protocol). 86,000 tested, 0.25% active. AID 1259249;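 active means mean growth activity at or below -80% and every replicate also at or below -80%; inconclusive means mean at or below -80% but some replicate above -80%; inactive means mean growth activity above -80%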;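 further: 0% = DMSO wells and -100% = levofloxacin 16 µg/mL wells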
# Pf Dd2 growth: inhibitors of Plasmodium falciparum Dd2 growth; AID 1159554; activity change, % at 10 µM; 94,000 tested, 2.3% active; P. falciparum Dd2 growth, SYBR Green, 72 h; active compounds read low; in the data active means activity change below about -80%; inconclusive means no clear call, values can overlap the other calls
# T cruzi growth-1: blocks T. cruzi growth in NIH3T3 culture; T. cruzi beta-gal in NIH3T3, GalScreen luminescence, 90 h; inhibition, % at 8.34 µM; 77,000 tested, 5.9% active;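 active means mean inhibition above about 93%, with at least 55% of replicates each passing it, limit read from the data, passing the limit was not always enough; inconclusive means only one of those two conditions holds; inactive means neither condition holds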
# T cruzi growth-2: Trypanosoma cruzi proliferation inhibition; inhibition, % at 8.35 µM; shares compounds with T cruzi growth-1; T. cruzi beta-gal in NIH3T3, GalScreen luminescence, 90 h; 5,600 tested, 72% active;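 active means mean replicate inhibition above about 95% and at least 55% of replicates individually reaching it, limit read from the data; inconclusive means only one of the two criteria is met; inactive means neither criterion is met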
# T cruzi growth-3: Trypanosoma cruzi proliferation inhibition; shares compounds with T cruzi growth-1; T. cruzi beta-gal in NIH3T3, GalScreen luminescence, 90 h; inhibition, % at 2.09 µM; 5,600 tested, 21% active; AID 651740;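 active means mean inhibition above about 95%, with at least 55% of replicates also reaching it, limit read from the data; inconclusive means meets just one of the two conditions; inactive means meets neither condition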;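 further: plate controls were neutral control median for no effect and positive control median for full effect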
# NIH3T3 tox: cytotoxicity in mouse NIH/3T3 fibroblasts; shares compounds with T cruzi growth-1; NIH/3T3 viability, CellTiter-Glo ATP luminescence, 90 h; cytotoxicity (signal decrease), % at 8.35 µM; 5,600 tested, 14% active; AID 651742;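 active means mean signal decrease across replicates above about 35% based on untreated-well scatter, with enough replicates individually passing, limit read from the data; inconclusive means no rule stated though some were filed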;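 further: 0% = median of neutral control wells and 100% = median of positive control wells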
# NIH3T3 tox 2: cytotoxicity in mouse NIH/3T3 fibroblasts. shares compounds with T cruzi growth-1. NIH/3T3 viability, CellTiter-Glo ATP luminescence, 90 h. inhibition, % at 24.9 µM. 5,600 tested, 56% active. AID 651744;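 active means mean loss of cell viability signal at or above a set limit, and enough replicates individually reaching it; inconclusive means meets only the mean limit or only the replicate share; inactive means meets neither condition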;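 further: 0% = median of neutral control wells and 100% = median of positive control wells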
# Starred values were filed as active, the others as inactive; ? = inconclusive; nt = not tested or not shown.
SMILES,C diff HTS,Pf Dd2 growth,T cruzi growth-1,T cruzi growth-2,T cruzi growth-3,NIH3T3 tox,NIH3T3 tox 2
COc1ccccc1NC(=O)N1CCCCN2[C@H](CO)[C@H](c3ccc(-c4ccccc4)cc3)[C@@H]2C1,-4,7,111*,105*,93,18,32*
C[C@@H]1CN([C@@H](C)CO)C(=O)c2cc(C#CCN(C)C)cnc2O[C@@H]1CN(C)Cc1ccc(C(=O)O)cc1,2,17,109*,?,22,-15,1
C[C@H]1CN([C@@H](C)CO)C(=O)c2cc(C#CCc3ccccc3)cnc2O[C@@H]1CN(C)CC1CCCC1,-1,-88*,109*,103*,?,19,103*
C[C@H]1CN([C@@H](C)CO)C(=O)c2c(c3ccccc3n2C)-c2ccccc2CO[C@H]1CN(C)C(=O)c1ccc(F)cc1,nt,-69,52,nt,nt,nt,nt
CCCC#Cc1ccc([C@H]2[C@@H](CO)N(C(=O)C3CCCC3)[C@H]2C#N)cc1,0,25,105*,116*,11,-4,28*
CS(=O)(=O)N1[C@H](C#N)[C@H](c2ccc(C#CC3CCCC3)cc2)[C@@H]1CO,-4,-24,99*,103*,89,20,35*
O=C(Nc1ccccc1F)N[C@H]1CC[C@H](CCNS(=O)(=O)c2ccccc2)O[C@@H]1CO,-2,-9,-10,nt,nt,nt,nt
C[C@@H]1CN([C@H](C)CO)C(=O)c2cc(C3=CCCCC3)cnc2O[C@H]1CN(C)Cc1cccnc1,0,2,1,nt,nt,nt,nt
CNC(=O)C[C@H]1CC[C@@H]2[C@H](COC[C@H](O)CN2C(=O)Nc2ccc(Cl)c(Cl)c2)O1,-7,-12,25,nt,nt,nt,nt
C[C@@H]1CN([C@@H](C)CO)C(=O)c2cc(NC(=O)Nc3ccc(F)cc3)ccc2O[C@@H](C)CCCCO[C@H]1CN(C)Cc1ccc(Cl)c(Cl)c1,nt,-68,103*,94,110*,44*,15
O=C(C[C@@H]1CC[C@@H]2[C@H](COC[C@H](O)CN2C(=O)Nc2ccc(C(F)(F)F)cc2)O1)NC1Cc2ccccc2C1,22,2,78,nt,nt,nt,nt
O=C(C[C@@H]1C[C@H]2c3cc(NC(=O)c4ccc5c(c4)OCO5)ccc3O[C@H]2[C@H](CO)O1)NCc1cccnc1,nt,2,12,nt,nt,nt,nt
C[C@H](CO)N1C[C@H](C)[C@H](CN(C)C(=O)Nc2ccccc2F)Oc2cc(-c3cccc(C#N)c3)ccc2S1(=O)=O,2,-68,90,nt,nt,nt,nt
CCC(=O)N(C)C[C@@H]1Oc2cc(-c3cncnc3)ccc2S(=O)(=O)N([C@@H](C)CO)C[C@H]1C,-1,12,17,nt,nt,nt,nt
COc1ccc2c3c([nH]c2c1)[C@H](CO)N(Cc1ccc(Cl)cc1)CC31CCN(Cc2ccccc2)CC1,6,?,nt,nt,nt,nt,nt
COc1ccccc1NC(=O)N1CC[C@H]2[C@@H]1c1cc(C#Cc3ccc(F)cc3)ccc1N(C)[C@H]2CO,3,-78,108*,106*,116*,3,5
C[C@H](CO)N1C[C@H](C)[C@@H](CN(C)Cc2ccncc2)OCc2ccccc2-c2ccccc2C1=O,0,13,?,69,13,-3,-8
Cc1ccc(S(=O)(=O)Nc2ccc3c(c2)C(=O)N([C@@H](C)CO)C[C@H](C)[C@H](CN(C)S(=O)(=O)c2ccc(Cl)cc2)O3)cc1,43,-9,nt,nt,nt,nt,nt
COc1cccc(-c2ccc([C@H]3[C@@H](CO)N4CCCCN(C(=O)NC(C)C)C[C@H]34)cc2)c1,10,11,117*,108*,69,-6,61*
